According to ChEMBL document CHEMBL4513216, “Probing the Open Global Health Chemical Diversity Library for Multistage-Active Starting Points for Next-Generation Antimalarials” (ACS Infect Dis, 2020):
Out of some 69,000 compounds screened, about 8,600 (12%) showed an effect of 50% or more. This excerpt belongs to a sample that is enriched for strong results.

What follows are compounds tested on Plasmodium berghei (assay: Screen against P. berghei liver stage (PbLuc), transformed with Luciferase, at 10uM). Settings: tested at 10 uM.
Format: functional, HepG2

SMILES | INHIBITION [%]
Nc1ccnn1C1CCN(Cc2ccccc2)C1 (stereo unspecified) | 43.1
CCc1ccc(C2CC(=O)Nc3cc(OC)c(NS(C)(=O)=O)cc32)o1 (stereo unspecified) | 61.5
NC(=O)c1cccc(CCNCc2cnc(-c3cccs3)s2)c1 | 74
Cc1nnc(CN(Cc2cccc3c2OCO3)CC2CCCO2)n1C (stereo unspecified) | -31.5
c1ccc(CN2CCc3c(COCC4CC4)cncc3C2)nc1 | 23.5
O=C(NCc1ccc2c(c1)OCO2)c1ccc(N2CCCCCC2)nc1 | -4.99
Cn1ncc2c(N3CCC(CCO)CC3)nc(C(C)(C)C)nc21 | 22.9
CS(=O)(=O)CCCN(CCCO)C1CCc2ccccc21 (stereo unspecified) | 21.7
N#Cc1ccc(CNc2cnn(CCN3CCOCC3)c2)cc1 | 24
COc1ccc(-c2nccn2CCN2CCCCC2)c(OC)c1OC | 55
Cc1csc(CNC(=O)N2CCCC(c3nncn3C)C2)n1 (stereo unspecified) | -23.9
Cc1cc(C2CCCN2C(=O)CN(C)Cc2ccccc2)no1 (stereo unspecified) | 58.7
Cc1nc(CN2CCN(C)C(=O)C23CCN(C(C)C)CC3)cs1 | 32.5
Cc1cc(C(=O)N2CCCC2CN2CCCC2)no1 (stereo unspecified) | 61.1
OC1(CNc2ccc(F)cc2)CCNCC1 | 6.29
O=C(O)CN(C(=O)c1ccccc1)[C@H]1C[C@H]2CCOC[C@H]2C1 | -6.53
CCOc1ncccc1C(=O)N(C)C1CCN(c2ccccn2)CC1 | 15.6
CC(c1cccc(-c2nccn2CCc2cn[nH]c2)c1)N(C)C (stereo unspecified) | 85.9
COCCN(CCOC)c1ncc(C#N)cc1Cl | -2.39
CC(C)Sc1ncccc1C(=O)NCc1ccc(CS(C)(=O)=O)cc1 | 14.4
O=C(c1cnn(-c2ccccc2F)c1)N1CCN(CCO)CC1 | -10.3
COCCC(=O)N1CCC(c2cc(O)n(C)n2)C1 (stereo unspecified) | 0.301

SMILES | INHIBITION [%]
c1cc(CN2CC[C@H]3C[C@H](c4nc(C5CC5)cs4)O[C@@H]3C2)ccn1 | 67.5
CN(CCN1CCN(c2ccccc2)CC1)C(=O)Nc1ccncc1 | 73.2
COc1ccc(CN(Cc2ccco2)Cc2[nH]cnc2C)c(OC)c1 | 20.6
CC(=O)Nc1ccc(OCc2noc(C(=O)N3CCCC3)n2)cc1 | 31.3
Cc1cc(C)nc(C2CCN(C(=O)c3cnco3)C2)n1 (stereo unspecified) | -8.12
O=c1c(NCCOCCO)c(N2CCN(c3ccccc3)CC2)c1=O | 6.34
CC(=O)NCCCC(=O)N1CCc2[nH]c(-c3ccccc3)nc2C1 | 35.8
Cn1ncc2c(NC3CCCN(C(=O)C4CC4)C3)nc(C(C)(C)C)nc21 (stereo unspecified) | 62.9
O=C1N(c2ccsc2)CCC12CCCN(Cc1ccccn1)C2 (stereo unspecified) | -6.23
Cc1nc2c(c(NCCN3CCOCC3)n1)CCN(C)C2 | 7.55
OC1(Cn2ccnc2)CCN(C[C@]2(O)CCCN3CCCC[C@@H]32)CC1 | 28.8
Cc1cncc(C(=O)N2CCO[C@H]3[C@H](Oc4ccccn4)CC[C@@H]32)c1 | 72.9
CCn1ccnc1CN(C)c1cc(N(C)C)ncn1 | 57.3
CCOC[C@@H]1CCC[C@@]12CN(Cc1nccs1)CCO2 | 35.8
CC(C)N(C)Cc1cncc2c1CCN(CC(=O)N(C)C)C2 | 12.2
CCn1nnc2c1C(COCCN(C)C)CN(S(C)(=O)=O)C2 (stereo unspecified) | 43.8
Cc1ccc(N2CC3(COCCN(Cc4cnn(C)c4)C3)OCC2=O)s1 (stereo unspecified) | 31.7
CCn1cc2c(n1)C(COCC1CC1)CN(c1ccc(C)nn1)C2 (stereo unspecified) | 41
CN(C)c1ncccc1CNS(=O)(=O)c1ccc(F)c(F)c1 | 11.2
CCc1nnc2n1CCN(C(=O)c1ccc(C)c(S(N)(=O)=O)c1)C2 | 36.8
Cc1ccc(OCCN2CCC(c3ccnn3CCO)CC2)cc1 | 19.6
N#Cc1ccc(N2CCC3(CCC(=O)N3Cc3ccncc3)CC2)nc1 | 43.9

SMILES | INHIBITION [%]
CN1CCCN(C(=O)c2nc3c(n2C)CCN(c2ncccn2)C3)CC1 | 55.6
CC(C)(O)CN1CCN(C(=O)c2cccn2Cc2ccncc2)CC1 | 19.2
COCC(=O)N1CCC2(CCC2NS(=O)(=O)c2ccccc2)CC1 (stereo unspecified) | 64.5
CCOc1ccc(-c2c(-c3ccccc3)ncn2C2CCNC2)cn1 (stereo unspecified) | 24.8
Cc1ccc(N2CCCN(C(=O)CCc3nccs3)CC2)nn1 | 3.73
CCN(CCNS(=O)(=O)C1CCOCC1)C(=O)OC(C)(C)C | -21.2
CC(C)c1cc(C(=O)N2CCN(Cc3ccco3)CC2)n[nH]1 | 14.3
CN(C)C(=O)N1CCN(CCCc2ccccc2)[C@H]2CS(=O)(=O)C[C@H]21 | -11.5
O=C(c1ccnc(CC2COc3ccccc3C2)c1)N1CCCC1 (stereo unspecified) | 31.5
Cn1cccc1C(=O)NCc1cnc2n1CCN(CC1CCOCC1)C2 | 20.4
Cc1ccc(C(=O)NC2CCN(Cc3nc(C(C)C)no3)CC2)s1 | 13.8
Cc1csc(CN2CCn3c(COc4cccnc4)cnc3C2C)n1 (stereo unspecified) | 31.2
CC(C)c1nnc(NC(=O)NC2CCOc3ccccc32)s1 (stereo unspecified) | 32.2
Cc1nc(CNCC2CN(C3CC3)CCO2)cs1 (stereo unspecified) | 27.4
Cc1ccc(C(=O)NC2CCCN(CC(N)=O)C2)c(=O)[nH]1 (stereo unspecified) | 9.63
CCC(C)(N)c1nc(=O)c(C(C)C)c(C)[nH]1 (stereo unspecified) | 24.8
Cc1cc(NC(=O)CN(CC(C)O)c2ccccc2)on1 (stereo unspecified) | 51.3
CCc1nc(CSc2nnc(N)n2C2CC2)no1 | 42.1
Cc1cc(C(=O)N2CCN(S(C)(=O)=O)[C@@H](C)C2)c(F)cc1F | -14.2
COc1cccc(-c2noc(C3CCN(Cc4ccccc4C)C3)n2)c1 (stereo unspecified) | 45.6
O=C1CC(c2ccccc2)c2snc(C(=O)O)c2N1 (stereo unspecified) | 12.6
CC(C)=CCN1CCN(C(=O)C2CCS(=O)(=O)C2)CC1 (stereo unspecified) | 8.4

SMILES | INHIBITION [%]
O=C(NCCN1CCCC1)c1ccc2c(-c3nccs3)noc2c1 | 28.2
Cc1noc(C)c1CN1CCC(N(C)Cc2noc(C(C)C)n2)C1 (stereo unspecified) | 29.8
COc1cccc(CN2CCCCC2c2n[nH]cc2-c2cc(C)no2)c1 (stereo unspecified) | 25.8
OCC(CO)N1CCC(c2nccnc2Nc2cnccn2)CC1 | -42.9
Cc1cc(C)cc(OCC(=O)NC2CCN(S(C)(=O)=O)CC2)c1 | 33
COCCOCC(=O)NCc1ccc(N(C)C)nc1 | 26.1
CC(=O)N1C[C@H]2CCCN(S(=O)(=O)c3ccc(Cl)s3)[C@H]2C1 | 3.48
CN(C)C(=O)C1(c2cnccn2)CCCN1C(=O)Cc1ccsc1 (stereo unspecified) | 41
C[C@@H]1C(=O)NC[C@H]2CN(CCc3ccccc3)C[C@H]21 | 26.6
c1cncc(CN2CCCC(Nc3ncnc4c3CCNCC4)C2)c1 (stereo unspecified) | 20.9
COc1ncccc1-c1cc(C(=O)NC2CC2)ccn1 | -68.7
Cn1cc(NC(=O)Cc2ccccc2Br)cc1C(N)=O | -3.21
Cc1cn[nH]c1C1COCCN1Cc1c[nH]cn1 (stereo unspecified) | 35.6
CCc1cc(O)n2nc(C3CCN(C(=O)c4ccncc4)CC3)cc2n1 | 32.85
Cn1nc2c(cc1=O)CN(Cc1nc(-c3cccnc3)no1)CC2 | 13.3
COc1ccc(C2CCN(S(=O)(=O)CCCC#N)CC2)cc1 | 59.1
CCN(Cc1cccc(-c2ccncc2)c1)S(N)(=O)=O | 11.7
CN(C(=O)CC1=CCCCC1)C1CCCN(C2Cc3ccccc3C2)C1 (stereo unspecified) | 28.3
Cc1ccc(CC(=O)N2CCCC2Cn2nc(C)cc2C)cn1 (stereo unspecified) | 33.7
CC1(C)CC(n2cc3nc(N)[nH]cc-3c2=O)CC(C)(C)N1 | 3.47
CCC1=N[C@@]2(CC[C@@H]3CN(Cc4ccc(C)cc4)C[C@@H]32)C(=O)N1C | 34.9
CO[C@@H]1CCN(c2ncc(F)cn2)[C@@H]2CN(CC3CC3)C[C@@H]21 | 60.3

SMILES | INHIBITION [%]
CNc1nc(C2CCCN(C(=O)CNC(C)=O)C2)nc2c1CN(C)CC2 (stereo unspecified) | 42.4
Cc1cc(C2CCCN2CC(=O)N(CCC#N)c2ccccc2F)on1 (stereo unspecified) | 26.8
O=C(NCCN1CCCC1)c1cc2c(s1)CCN2c1ncccn1 | 61.1
CN1C(=O)CC(C(=O)O)C12CCN(Cc1ccc(Cl)c(Cl)c1)CC2 (stereo unspecified) | 5.46
CCc1ccsc1C(=O)N1CCN(CC(N)=O)CC1 | -53.5
Cn1nc(N2CCCC(C(=O)Nc3nccs3)C2)ccc1=O (stereo unspecified) | 21.5
CC(C)CN1CCc2[nH]cnc2C12CCN(C(=O)c1cc[nH]n1)CC2 | 48.5
Cc1ccc2c(c1)OCCN2C(=O)c1ccc(=O)n(C)c1 | 8.48
Cc1cc(C)nc(Nc2cccc(C3CCCN(S(C)(=O)=O)C3)n2)n1 (stereo unspecified) | 44.8
COCCn1cnc2c(F)cc(Br)cc2c1=O | 47.4
CNc1cc(N2CCCC2CNCc2cccnc2C)ncn1 (stereo unspecified) | 21.5
O=C(CCN1CCCO1)NC1CCCN(CC2CCCCC2)C1 (stereo unspecified) | 50.5
COc1cccc(-n2nnc(C(=O)N3CCN(C)CC3C)c2C)c1 (stereo unspecified) | 68.3
O=C(C1CCOC1)N1C[C@H]2CN(Cc3cccnc3)C(=O)[C@H]2C1 (stereo partly specified) | 17.7
Cc1noc(C2(C)CCCN(C(=O)c3cnn(C)c3)C2)n1 (stereo unspecified) | 24.4
O=C(Cc1ccc2c(c1)CCCC2)N[C@@H]1CC[C@@H](n2ccnc2)[C@@H]1O | 64.9
NC(=O)NC(=O)CN1CCN(c2nccs2)CC1 | 24
O=C1NCCN(CC2CC2)C12CCN(Cc1ccccc1)CC2 | 47.4
